Among the data in PubChem BioAssay (NCI) are growth values, retold here.

About 83,000 compounds went through this panel and 20% of them were active in at least one assay; those are over-represented in the sample as a whole.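 Step 1: grow cells in 96-well plates. Step 2: add test compound at a single concentration. Step 3: incubate 48 h. Step 4: record percent growth.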 Unmarked numbers belong to inactive results. Activity calls are given as the source filed them. How the source made its calls: active means growth percent below 10; inactive means the rest.

Holding throughout (assay): NCI-60 one-dose screen, 48 h (100 = growth as untreated, 0 = no growth, -100 = all killed)
One experiment deals with DU-145 prostate. Particulars: 10 µM unless noted.
The test system of the next experiment is K-562 leukemia. Particulars: 10 µM unless noted.
Another experiment deals with MALME-3M melanoma. Particulars: 10 µM unless noted.
For another experiment, the system named is MDA-MB-231 breast. Particulars: 10 µM unless noted.
The test system of another experiment is RXF 393 renal. Particulars: 10 µM unless noted.
In a further experiment the test system is SF-268 CNS. Conditions: 10 µM unless noted.
The next experiment relates to SF-295 CNS. Particulars: 10 µM unless noted.
For another experiment, the system named is SF-539 CNS. Particulars: 10 µM unless noted.
Another experiment deals with UACC-257 melanoma. Conditions: 10 µM unless noted.
In another experiment the test system is M14 melanoma. Particulars: 10 µM unless noted.
A further experiment deals with HCT-15 colon. Particulars: 10 µM unless noted.
For the next experiment, the system named is HT29 colon. Conditions: 10 µM unless noted.
For another experiment, the system named is SNB-75 CNS. Conditions: 10 µM unless noted.
For the next experiment, the system named is U251 CNS. Conditions: 10 µM unless noted.
A further experiment has as its system PC-3 prostate. Particulars: 10 µM unless noted.
The next experiment relates to SK-MEL-5 melanoma. Conditions: 10 µM unless noted.
A further experiment concerns UACC-62 melanoma. Conditions: 10 µM unless noted.
In another experiment the test system is LOX IMVI melanoma. Conditions: 10 µM.
A further experiment deals with SK-MEL-28 melanoma. Particulars: 10 µM unless noted.

For `CC1(C)CC[C@]2(C(=O)Nc3ccc(Br)cc3)CC[C@]3(C)C(=CCC4[C@@]5(C)C[C@@H](O)[C@H](O)[C@@](C)(CO)C5CC[C@]43C)C2C1` (some centres undefined), the growth in the experiment on DU-145 prostate was 21.5%; in the experiment with K-562 leukemia, 5.08% (active); in the experiment on MALME-3M melanoma, 33.2%; in the experiment on MDA-MB-231 breast, -43.3% (active); in the experiment with RXF 393 renal, -64.5% (active); in the experiment with SF-268 CNS, 43.8%. For the same compound, the growth in the experiment with SF-295 CNS was -13.3% (active); with SF-539 CNS, -5.36% (active); with UACC-257 melanoma, 11.1%; with M14 melanoma, 31.9%; with HCT-15 colon, -13% (active); in the experiment on HT29 colon, -60.9% (active). For the same compound, the growth is 57.8% with SNB-75 CNS; -18.9% (active) with U251 CNS; -13.8% (active) in the experiment with PC-3 prostate; -94.4% (active) in the experiment with SK-MEL-5 melanoma; 8.99% (active) in the experiment with UACC-62 melanoma; -86.7% (active) with LOX IMVI melanoma. Moreover, in the experiment on SK-MEL-28 melanoma, the growth was 32.1%.

As to `Clc1cccc(-c2ccc(OCCCN3CCN(c4ccncc4)CC3)cc2)c1`, the growth is 35.2% in the experiment on DU-145 prostate; -50.3% (active) in the experiment on K-562 leukemia; -87% (active) with MALME-3M melanoma; -83.4% (active) in the experiment on MDA-MB-231 breast; -67.1% (active) in the experiment with RXF 393 renal; 33.1% in the experiment on SF-268 CNS. The growth with SF-295 CNS is -80.8% (active); with SF-539 CNS, -81.2% (active); in the experiment with UACC-257 melanoma it was 25.1%; in the experiment with M14 melanoma, -64.8% (active); in the experiment with HCT-15 colon it was -69.8% (active); in the experiment on HT29 colon, -57.5% (active). In addition, the growth with SNB-75 CNS is 42.8%; in the experiment on U251 CNS, -73.6% (active); with PC-3 prostate it was -8.32% (active); in the experiment on SK-MEL-5 melanoma, -98% (active); with UACC-62 melanoma it was -74.3% (active); with LOX IMVI melanoma, -94.9% (active). In the experiment on SK-MEL-28 melanoma, the growth was -68.5% (active).

For the compound `COc1ccc2c(c1)C(=N/N=C(\C)c1ccc(OC)c(S(N)(=O)=O)c1)C(=O)N2`, the growth in the experiment on DU-145 prostate is 105%; with K-562 leukemia, 103%; in the experiment with MALME-3M melanoma it was 93.7%; in the experiment with MDA-MB-231 breast it was 75.1%; in the experiment with RXF 393 renal, 80.4%; in the experiment on SF-268 CNS, 97.5%. Moreover, the growth in the experiment with SF-295 CNS was 86.4%; in the experiment on SF-539 CNS it was 86.8%; in the experiment with UACC-257 melanoma it was 96.7%; in the experiment with M14 melanoma it was 92.4%; with HCT-15 colon it was 98.2%; with HT29 colon it was 96.3%. Also, the growth in the experiment with SNB-75 CNS was 66.3%; in the experiment on U251 CNS it was 74.4%; in the experiment with PC-3 prostate, 83.3%; with SK-MEL-5 melanoma, 91.5%; with UACC-62 melanoma, 77.5%; in the experiment on LOX IMVI melanoma it was 95%. The growth in the experiment on SK-MEL-28 melanoma was 94.1%.

For the compound `CCCCCCCCOc1cccc(S(=O)(=O)Nc2ccc(C)cc2C(=O)O)c1`, the growth in the experiment on DU-145 prostate is 102%; with K-562 leukemia, 83.8%; in the experiment with MALME-3M melanoma, 96%; with MDA-MB-231 breast, 105%; with RXF 393 renal it was 107%; in the experiment on SF-268 CNS, 99.2%. Besides, the growth is 90% with SF-295 CNS; 97.6% with SF-539 CNS; 96.7% with UACC-257 melanoma; 100% with M14 melanoma; 92.4% in the experiment on HCT-15 colon; 110% with HT29 colon. In addition, the growth is 94.9% in the experiment on SNB-75 CNS; 91.5% in the experiment on U251 CNS; 88.2% with PC-3 prostate; 89.1% with SK-MEL-5 melanoma; 85.4% in the experiment on UACC-62 melanoma; 101% in the experiment with LOX IMVI melanoma. In addition, in the experiment with SK-MEL-28 melanoma, the growth was 106%.

For `CCC(C)(C)c1ccc(OCCCCN2CCN(c3ccncc3)CC2)cc1`, the growth was 60.8% with DU-145 prostate; -1.88% (active) in the experiment on K-562 leukemia; -85% (active) with MALME-3M melanoma; -30.9% (active) with MDA-MB-231 breast; -7.66% (active) in the experiment with RXF 393 renal; 66.7% in the experiment with SF-268 CNS. The growth with SF-295 CNS is -35.6% (active); in the experiment with SF-539 CNS, -36% (active); in the experiment on UACC-257 melanoma it was 37.5%; in the experiment with M14 melanoma, -56.6% (active); with HCT-15 colon, -1.1% (active); in the experiment with HT29 colon, 6.61% (active). For the same compound, the growth with SNB-75 CNS is 69.5%; in the experiment with U251 CNS, -11.8% (active); with PC-3 prostate, 19.3%; in the experiment on SK-MEL-5 melanoma, -99.4% (active); in the experiment with UACC-62 melanoma it was -74.5% (active); in the experiment on LOX IMVI melanoma, -76.8% (active). In addition, the growth in the experiment with SK-MEL-28 melanoma is -6.03% (active).

For the compound `CCCSc1nc(NCCc2c[nH]c3ccccc23)c(C#N)c(-c2ccc(F)cc2)n1`, the growth in the experiment with DU-145 prostate is 63.7%; with K-562 leukemia, 27.7%; with MALME-3M melanoma, 75.4%; with MDA-MB-231 breast, 29.2%; with RXF 393 renal, 24.8%; in the experiment with SF-268 CNS, 53.8%. For the same compound, the growth in the experiment with SF-295 CNS was 41.2%; in the experiment on SF-539 CNS, 44.7%; in the experiment with UACC-257 melanoma, 74.6%; in the experiment on M14 melanoma, 75.5%; in the experiment with HCT-15 colon, 18.8%; in the experiment with HT29 colon it was 15.6%. Besides, the growth in the experiment on SNB-75 CNS was 85.7%; in the experiment on U251 CNS it was 28.2%; with PC-3 prostate it was 23.8%; in the experiment with SK-MEL-5 melanoma, 13.1%; with UACC-62 melanoma, 54.6%; in the experiment with LOX IMVI melanoma it was 21.1%. In addition, the growth with SK-MEL-28 melanoma was 63.3%.
